Source: paper PMC7862700, “An all-to-all approach to the identification of sequence-specific readers for epigenetic DNA modifications on cytosine”

Legend:
Experiment in all cases: DAPPL (digital affinity profiling via proximity ligation, sequencing); 10 mM Tris-HCl pH 7.5, 50 mM NaCl, 1 mM DTT, 4% glycerol, room temperature, 30 min; GST-TFs on glutathione beads, 16-mer random dsDNA library, 0.1% formaldehyde crosslink after washing; high values mean tight binding
FEV = target: T1, FEV (Homo sapiens, UniProt Q99581 1-238); conditions: protein: recombinant; tags: N-terminal GST; dsDNA, one strand shown
T1 sequence: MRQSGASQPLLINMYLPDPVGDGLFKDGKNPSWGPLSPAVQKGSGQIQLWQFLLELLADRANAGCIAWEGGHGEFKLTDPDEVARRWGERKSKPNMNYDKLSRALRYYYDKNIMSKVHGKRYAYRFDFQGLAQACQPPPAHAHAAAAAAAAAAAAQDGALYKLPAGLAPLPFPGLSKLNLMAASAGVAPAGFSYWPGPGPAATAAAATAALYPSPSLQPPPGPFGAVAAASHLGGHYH
Procedure, shortened: (§1)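 Binding signal is given per hexamer as its read frequency for a factor divided by its frequency in the tag-only sample. GST-fused human transcription factors were expressed in yeast, captured on glutathione beads, barcoded with DNA and pooled with that sample, then incubated with 200 nmole of a 16-mer random double-stranded DNA library in Tris/NaCl/DTT/glycerol buffer for 30 min at room temperature. The pools were then washed, crosslinked, proximity-ligated, amplified by PCR and sequenced on an Illumina NextSeq500.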

ETV5 = ETV5 (Homo sapiens, UniProt P41161 1-510); conditions: protein: recombinant; tags: N-terminal GST; dsDNA, one strand shown
Procedure, shortened: as §1

HSF1 = HSF1 (Homo sapiens, UniProt Q00613 1-529); conditions: protein: recombinant; tags: N-terminal GST; chain copies: 3; dsDNA, one strand shown
Procedure, shortened: as §1

SPIC = target: T2, SPIC (Homo sapiens, UniProt Q8N5J4 1-248); conditions: protein: recombinant; tags: N-terminal GST; dsDNA, one strand shown
T2 sequence: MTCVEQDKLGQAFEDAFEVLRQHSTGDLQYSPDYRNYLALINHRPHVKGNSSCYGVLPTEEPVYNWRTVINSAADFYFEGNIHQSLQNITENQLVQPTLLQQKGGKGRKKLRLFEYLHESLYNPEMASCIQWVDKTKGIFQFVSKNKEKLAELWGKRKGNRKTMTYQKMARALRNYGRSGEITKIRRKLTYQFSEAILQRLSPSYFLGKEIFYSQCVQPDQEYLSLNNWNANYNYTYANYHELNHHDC
Procedure, shortened: as §1

ELF4 = ELF4 (Homo sapiens, UniProt Q99607 1-663); conditions: protein: recombinant; tags: N-terminal GST; dsDNA, one strand shown
Procedure, shortened: as §1

ELK4 = target: T3, ELK4 (Homo sapiens, UniProt P28324-2 1-405); conditions: protein: recombinant; tags: N-terminal GST; dsDNA, one strand shown
T3 sequence: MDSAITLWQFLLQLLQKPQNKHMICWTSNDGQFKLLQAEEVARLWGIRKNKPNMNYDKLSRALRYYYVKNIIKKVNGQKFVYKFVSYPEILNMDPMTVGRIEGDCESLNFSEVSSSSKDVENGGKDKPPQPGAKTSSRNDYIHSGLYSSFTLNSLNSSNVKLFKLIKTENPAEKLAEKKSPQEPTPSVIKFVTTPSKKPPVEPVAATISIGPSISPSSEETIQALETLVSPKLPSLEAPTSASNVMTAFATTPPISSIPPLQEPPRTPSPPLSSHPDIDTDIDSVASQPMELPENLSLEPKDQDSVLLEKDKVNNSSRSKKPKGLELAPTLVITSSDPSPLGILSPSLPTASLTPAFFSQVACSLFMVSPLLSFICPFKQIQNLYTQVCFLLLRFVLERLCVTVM
Procedure, shortened: as §1

ETV2 = target: T4, ETV2 (Homo sapiens, UniProt O00321 1-342); conditions: protein: recombinant; tags: N-terminal GST; dsDNA, one strand shown
T4 sequence: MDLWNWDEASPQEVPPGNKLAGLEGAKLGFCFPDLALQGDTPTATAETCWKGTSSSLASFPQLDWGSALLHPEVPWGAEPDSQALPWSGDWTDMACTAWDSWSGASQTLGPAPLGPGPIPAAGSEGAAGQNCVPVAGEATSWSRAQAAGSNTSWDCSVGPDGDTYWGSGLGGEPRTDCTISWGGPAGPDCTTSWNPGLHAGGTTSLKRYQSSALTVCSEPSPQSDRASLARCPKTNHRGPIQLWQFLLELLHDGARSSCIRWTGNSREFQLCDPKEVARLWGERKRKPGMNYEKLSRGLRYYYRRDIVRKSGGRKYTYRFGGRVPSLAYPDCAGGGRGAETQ
Procedure, shortened: as §1

ELF3 = target: T5, ELF3 (Homo sapiens, UniProt P78545 1-371); conditions: protein: recombinant; tags: N-terminal GST; dsDNA, one strand shown
T5 sequence: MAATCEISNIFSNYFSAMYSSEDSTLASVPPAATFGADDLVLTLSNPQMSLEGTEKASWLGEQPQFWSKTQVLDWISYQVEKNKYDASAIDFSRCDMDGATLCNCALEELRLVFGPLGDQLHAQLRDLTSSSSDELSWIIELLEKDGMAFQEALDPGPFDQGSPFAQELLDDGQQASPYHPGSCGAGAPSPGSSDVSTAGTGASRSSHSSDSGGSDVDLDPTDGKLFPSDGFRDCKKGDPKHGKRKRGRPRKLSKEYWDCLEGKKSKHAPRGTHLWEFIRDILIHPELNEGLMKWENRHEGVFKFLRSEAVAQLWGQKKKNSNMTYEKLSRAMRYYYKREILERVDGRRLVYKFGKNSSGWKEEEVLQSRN
Procedure, shortened: as §1

CRX = CRX (Homo sapiens, UniProt O43186 1-299); conditions: protein: recombinant; tags: N-terminal GST; dsDNA, one strand shown
Procedure, shortened: as §1

ETV1 = ETV1 (Homo sapiens, UniProt P50549 1-477); conditions: protein: recombinant; tags: N-terminal GST; dsDNA, one strand shown
Procedure, shortened: as §1

ERF = target: T6, ERF (Homo sapiens, UniProt P50548 1-548); conditions: protein: recombinant; tags: N-terminal GST; dsDNA, one strand shown
T6 sequence: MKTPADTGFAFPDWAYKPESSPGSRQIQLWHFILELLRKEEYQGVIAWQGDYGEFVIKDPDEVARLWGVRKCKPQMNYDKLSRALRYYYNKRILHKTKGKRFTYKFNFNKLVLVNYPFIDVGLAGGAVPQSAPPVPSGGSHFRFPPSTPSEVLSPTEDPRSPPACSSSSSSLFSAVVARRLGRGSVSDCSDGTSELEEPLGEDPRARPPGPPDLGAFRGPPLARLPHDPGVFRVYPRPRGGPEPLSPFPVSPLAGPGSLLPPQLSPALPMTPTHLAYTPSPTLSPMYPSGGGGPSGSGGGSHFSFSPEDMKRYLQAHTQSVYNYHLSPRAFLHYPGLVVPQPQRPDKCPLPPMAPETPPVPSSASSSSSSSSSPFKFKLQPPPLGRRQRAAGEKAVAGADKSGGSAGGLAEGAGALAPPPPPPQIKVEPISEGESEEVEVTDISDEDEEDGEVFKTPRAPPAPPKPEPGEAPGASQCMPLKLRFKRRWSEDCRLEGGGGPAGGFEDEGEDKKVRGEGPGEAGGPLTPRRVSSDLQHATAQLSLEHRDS
Procedure, shortened: as §1

ETV3L = target: T7, ETV3L (Homo sapiens, UniProt Q6ZN32 1-361); conditions: protein: recombinant; tags: N-terminal GST; dsDNA, one strand shown
T7 sequence: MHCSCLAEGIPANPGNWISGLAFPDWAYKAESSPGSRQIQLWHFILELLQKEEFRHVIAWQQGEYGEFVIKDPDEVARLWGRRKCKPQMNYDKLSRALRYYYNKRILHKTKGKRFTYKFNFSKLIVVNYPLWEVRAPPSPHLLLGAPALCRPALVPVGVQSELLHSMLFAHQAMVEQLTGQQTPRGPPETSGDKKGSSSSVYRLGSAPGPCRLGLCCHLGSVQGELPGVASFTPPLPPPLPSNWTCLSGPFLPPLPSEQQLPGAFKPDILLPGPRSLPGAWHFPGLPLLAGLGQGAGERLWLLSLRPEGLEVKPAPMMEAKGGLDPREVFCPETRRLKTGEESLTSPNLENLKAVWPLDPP
Procedure, shortened: as §1

ETS2 = target: T8, ETS2 (Homo sapiens, UniProt P15036 1-469); conditions: protein: recombinant; tags: N-terminal GST; dsDNA, one strand shown
T8 sequence: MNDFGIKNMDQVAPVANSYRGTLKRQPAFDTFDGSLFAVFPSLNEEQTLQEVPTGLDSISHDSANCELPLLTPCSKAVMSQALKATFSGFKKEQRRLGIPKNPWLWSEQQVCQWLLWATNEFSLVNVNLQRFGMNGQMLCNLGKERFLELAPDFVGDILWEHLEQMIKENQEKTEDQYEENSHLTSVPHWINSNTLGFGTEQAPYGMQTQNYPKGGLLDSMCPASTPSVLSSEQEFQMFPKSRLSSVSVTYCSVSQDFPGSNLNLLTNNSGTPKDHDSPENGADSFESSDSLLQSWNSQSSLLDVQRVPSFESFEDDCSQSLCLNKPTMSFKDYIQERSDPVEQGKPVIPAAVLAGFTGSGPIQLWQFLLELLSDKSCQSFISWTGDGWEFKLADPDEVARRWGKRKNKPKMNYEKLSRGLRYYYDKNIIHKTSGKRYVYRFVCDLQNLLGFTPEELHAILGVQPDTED
Procedure, shortened: as §1

SPDEF = target: T9, SPDEF (Homo sapiens, UniProt O95238 1-335); conditions: protein: recombinant; tags: N-terminal GST; dsDNA, one strand shown
T9 sequence: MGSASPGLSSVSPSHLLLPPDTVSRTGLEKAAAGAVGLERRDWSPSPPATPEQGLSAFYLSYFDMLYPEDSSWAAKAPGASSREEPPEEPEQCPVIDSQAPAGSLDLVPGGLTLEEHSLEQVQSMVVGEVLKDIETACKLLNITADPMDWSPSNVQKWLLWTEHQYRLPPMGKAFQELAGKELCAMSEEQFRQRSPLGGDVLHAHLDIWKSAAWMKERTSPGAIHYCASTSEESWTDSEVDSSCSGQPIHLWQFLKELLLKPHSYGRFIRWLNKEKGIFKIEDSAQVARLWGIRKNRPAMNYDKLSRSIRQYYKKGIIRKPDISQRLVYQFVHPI
Procedure, shortened: as §1

ETV7 = target: T10, ETV7 (Homo sapiens, UniProt Q9Y603 1-341); conditions: protein: recombinant; tags: N-terminal GST; dsDNA, one strand shown
T10 sequence: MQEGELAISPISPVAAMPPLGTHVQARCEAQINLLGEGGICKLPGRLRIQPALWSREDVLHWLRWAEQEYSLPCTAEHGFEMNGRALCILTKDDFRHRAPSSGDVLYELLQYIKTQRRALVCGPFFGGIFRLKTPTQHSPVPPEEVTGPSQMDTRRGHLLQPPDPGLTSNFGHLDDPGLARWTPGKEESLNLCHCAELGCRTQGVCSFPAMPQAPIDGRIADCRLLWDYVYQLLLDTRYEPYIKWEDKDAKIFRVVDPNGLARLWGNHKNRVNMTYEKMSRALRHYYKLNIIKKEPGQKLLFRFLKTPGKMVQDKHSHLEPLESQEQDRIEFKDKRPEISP
Procedure, shortened: as §1

ELF5 = target: T11, ELF5 (Homo sapiens, UniProt Q9UKW6-2 1-255); conditions: protein: recombinant; tags: N-terminal GST; dsDNA, one strand shown
T11 sequence: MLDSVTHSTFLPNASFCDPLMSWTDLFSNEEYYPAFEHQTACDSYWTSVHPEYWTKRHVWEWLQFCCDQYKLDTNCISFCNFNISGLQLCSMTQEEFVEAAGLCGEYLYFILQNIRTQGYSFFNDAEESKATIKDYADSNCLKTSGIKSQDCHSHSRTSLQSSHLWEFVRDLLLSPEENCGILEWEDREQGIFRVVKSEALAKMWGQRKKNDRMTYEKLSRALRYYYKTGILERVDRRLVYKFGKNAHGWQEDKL
Procedure, shortened: as §1

ETV3 = target: T12, ETV3 (Homo sapiens, UniProt P41162-2 1-143); conditions: protein: recombinant; tags: N-terminal GST; dsDNA, one strand shown
T12 sequence: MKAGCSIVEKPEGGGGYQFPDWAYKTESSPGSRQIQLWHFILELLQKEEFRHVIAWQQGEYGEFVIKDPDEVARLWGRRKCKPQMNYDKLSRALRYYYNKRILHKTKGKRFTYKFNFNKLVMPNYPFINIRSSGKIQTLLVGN
Procedure, shortened: as §1

ETV6 = ETV6 (Homo sapiens, UniProt P41212 1-452); conditions: protein: recombinant; tags: N-terminal GST; dsDNA, one strand shown
Procedure, shortened: as §1

ELF4, sequence (Q99607 whole entry): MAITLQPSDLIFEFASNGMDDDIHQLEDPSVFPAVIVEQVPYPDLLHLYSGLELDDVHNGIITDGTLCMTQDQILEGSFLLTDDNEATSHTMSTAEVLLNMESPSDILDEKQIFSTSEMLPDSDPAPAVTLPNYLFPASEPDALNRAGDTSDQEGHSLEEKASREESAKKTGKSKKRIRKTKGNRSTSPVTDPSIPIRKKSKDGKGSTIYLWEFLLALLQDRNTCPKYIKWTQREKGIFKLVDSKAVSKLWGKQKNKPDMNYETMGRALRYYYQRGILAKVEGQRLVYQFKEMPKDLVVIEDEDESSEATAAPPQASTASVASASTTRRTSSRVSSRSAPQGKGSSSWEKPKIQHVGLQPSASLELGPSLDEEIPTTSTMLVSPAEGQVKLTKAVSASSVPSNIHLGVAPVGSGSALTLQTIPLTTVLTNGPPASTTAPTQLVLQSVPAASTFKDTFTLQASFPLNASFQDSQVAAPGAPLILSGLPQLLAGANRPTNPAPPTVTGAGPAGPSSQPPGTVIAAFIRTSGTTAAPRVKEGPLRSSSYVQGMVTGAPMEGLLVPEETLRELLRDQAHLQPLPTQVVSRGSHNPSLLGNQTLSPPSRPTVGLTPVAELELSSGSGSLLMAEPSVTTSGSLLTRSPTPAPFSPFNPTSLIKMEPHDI
ETV6, sequence (P41212 whole entry): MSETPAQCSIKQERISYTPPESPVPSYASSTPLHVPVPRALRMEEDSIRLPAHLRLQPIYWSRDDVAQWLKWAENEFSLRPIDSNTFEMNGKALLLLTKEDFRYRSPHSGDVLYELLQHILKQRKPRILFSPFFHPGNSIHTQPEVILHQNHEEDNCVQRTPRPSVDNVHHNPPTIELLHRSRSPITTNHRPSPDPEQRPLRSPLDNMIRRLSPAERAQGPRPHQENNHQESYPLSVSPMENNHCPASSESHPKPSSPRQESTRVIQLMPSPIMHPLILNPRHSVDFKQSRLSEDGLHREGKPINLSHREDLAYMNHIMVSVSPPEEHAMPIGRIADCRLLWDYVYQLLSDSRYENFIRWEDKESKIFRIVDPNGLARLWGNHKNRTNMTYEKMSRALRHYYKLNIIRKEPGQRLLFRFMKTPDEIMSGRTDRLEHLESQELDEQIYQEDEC
CRX, sequence (O43186 whole entry): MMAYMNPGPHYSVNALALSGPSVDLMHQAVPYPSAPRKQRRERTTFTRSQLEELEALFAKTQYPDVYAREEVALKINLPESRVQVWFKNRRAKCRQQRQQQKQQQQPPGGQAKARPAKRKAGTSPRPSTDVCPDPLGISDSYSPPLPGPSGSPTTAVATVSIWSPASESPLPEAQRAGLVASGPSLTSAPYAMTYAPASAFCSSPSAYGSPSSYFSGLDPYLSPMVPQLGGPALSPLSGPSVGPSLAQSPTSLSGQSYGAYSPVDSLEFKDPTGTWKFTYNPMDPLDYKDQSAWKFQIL
ETV1, sequence (P50549 whole entry): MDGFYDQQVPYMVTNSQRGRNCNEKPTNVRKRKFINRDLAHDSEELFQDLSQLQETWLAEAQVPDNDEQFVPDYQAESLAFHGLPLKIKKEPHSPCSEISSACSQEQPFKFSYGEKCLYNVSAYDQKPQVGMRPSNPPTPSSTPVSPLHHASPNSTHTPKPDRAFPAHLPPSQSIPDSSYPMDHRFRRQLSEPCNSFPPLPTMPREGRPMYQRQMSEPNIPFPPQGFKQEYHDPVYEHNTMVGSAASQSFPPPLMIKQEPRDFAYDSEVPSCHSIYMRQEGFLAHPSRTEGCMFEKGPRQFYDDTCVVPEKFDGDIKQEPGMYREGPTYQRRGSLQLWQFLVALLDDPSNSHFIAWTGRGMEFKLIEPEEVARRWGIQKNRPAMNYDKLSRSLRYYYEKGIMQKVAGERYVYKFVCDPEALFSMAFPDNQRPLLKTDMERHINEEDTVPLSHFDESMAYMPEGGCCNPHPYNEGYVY
ETV5, sequence (P41161 whole entry): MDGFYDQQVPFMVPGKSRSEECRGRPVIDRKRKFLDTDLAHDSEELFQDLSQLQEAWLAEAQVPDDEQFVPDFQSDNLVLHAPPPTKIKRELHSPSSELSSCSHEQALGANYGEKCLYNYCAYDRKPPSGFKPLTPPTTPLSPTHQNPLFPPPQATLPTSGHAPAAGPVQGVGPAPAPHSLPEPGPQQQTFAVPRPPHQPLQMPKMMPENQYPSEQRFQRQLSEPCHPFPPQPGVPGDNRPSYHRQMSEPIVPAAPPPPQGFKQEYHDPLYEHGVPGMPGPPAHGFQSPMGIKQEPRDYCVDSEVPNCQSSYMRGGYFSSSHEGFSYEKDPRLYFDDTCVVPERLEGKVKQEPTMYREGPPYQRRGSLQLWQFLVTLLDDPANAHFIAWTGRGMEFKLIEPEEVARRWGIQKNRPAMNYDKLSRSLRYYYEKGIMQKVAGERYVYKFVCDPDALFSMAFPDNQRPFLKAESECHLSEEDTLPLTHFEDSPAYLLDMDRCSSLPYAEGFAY
HSF1, sequence (Q00613 whole entry): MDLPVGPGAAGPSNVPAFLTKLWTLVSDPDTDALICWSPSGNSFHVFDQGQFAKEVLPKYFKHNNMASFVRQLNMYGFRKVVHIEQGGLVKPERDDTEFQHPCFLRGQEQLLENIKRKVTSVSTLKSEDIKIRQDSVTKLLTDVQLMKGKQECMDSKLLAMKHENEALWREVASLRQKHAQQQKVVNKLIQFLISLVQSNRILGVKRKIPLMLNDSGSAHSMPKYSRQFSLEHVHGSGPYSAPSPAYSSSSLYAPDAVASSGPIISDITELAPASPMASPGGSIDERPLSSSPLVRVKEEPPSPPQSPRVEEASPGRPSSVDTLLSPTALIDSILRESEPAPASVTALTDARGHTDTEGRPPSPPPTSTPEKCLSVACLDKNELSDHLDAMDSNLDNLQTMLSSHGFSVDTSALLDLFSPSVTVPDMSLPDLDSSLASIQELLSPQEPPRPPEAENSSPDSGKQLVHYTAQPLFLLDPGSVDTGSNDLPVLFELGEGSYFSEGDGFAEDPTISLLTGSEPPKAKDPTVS

TGTTTT
binding signal (FEV): 1.24 fold enrichment (6-mer frequency, TF over GST control) | binding signal (ETV5): 1.42 fold enrichment (6-mer frequency, TF over GST control) | binding signal (HSF1): 1.21 fold enrichment (6-mer frequency, TF over GST control) | binding signal (SPIC): 1.36 fold enrichment (6-mer frequency, TF over GST control) | binding signal (ELF4): 1.37 fold enrichment (6-mer frequency, TF over GST control) | binding signal (ELK4): 1.35 fold enrichment (6-mer frequency, TF over GST control) | binding signal (ETV2): 1.38 fold enrichment (6-mer frequency, TF over GST control) | binding signal (ELF3): 1.33 fold enrichment (6-mer frequency, TF over GST control) | binding signal (CRX): 1.23 fold enrichment (6-mer frequency, TF over GST control) | binding signal (ETV1): 1.29 fold enrichment (6-mer frequency, TF over GST control) | binding signal (ERF): 1.26 fold enrichment (6-mer frequency, TF over GST control) | binding signal (ETV3L): 1.37 fold enrichment (6-mer frequency, TF over GST control) | binding signal (ETS2): 1.36 fold enrichment (6-mer frequency, TF over GST control) | binding signal (SPDEF): 1.41 fold enrichment (6-mer frequency, TF over GST control) | binding signal (ETV7): 1.28 fold enrichment (6-mer frequency, TF over GST control) | binding signal (ELF5): 1.48 fold enrichment (6-mer frequency, TF over GST control) | binding signal (ETV3): 1.46 fold enrichment (6-mer frequency, TF over GST control) | binding signal (ETV6): 1.39 fold enrichment (6-mer frequency, TF over GST control)
